The record followed here is publication PMC4336329 (PLoS ONE, 2015).

The whole screen tested about 310,000 compounds, of which about 14,000 (4.5%) showed an effect of 50% or more. Effects have a minus sign here. The sample holds strong results, similar compounds and a random draw of the others, so the mix is not that of the screen.
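Note: peak tail current of the secondary pulse compared with the same well before compound.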

For this experiment, the target named is human ether-à-go-go-related gene (hERG) potassium channel (human, UniProt Q12809). The experiment is described as follows: primary screen, population patch clamp on CHO cells stably expressing hERG; higher = less effect of the substance.
human ether-à-go-go-related gene (hERG) potassium channel, sequence (Q12809 whole entry, looked up): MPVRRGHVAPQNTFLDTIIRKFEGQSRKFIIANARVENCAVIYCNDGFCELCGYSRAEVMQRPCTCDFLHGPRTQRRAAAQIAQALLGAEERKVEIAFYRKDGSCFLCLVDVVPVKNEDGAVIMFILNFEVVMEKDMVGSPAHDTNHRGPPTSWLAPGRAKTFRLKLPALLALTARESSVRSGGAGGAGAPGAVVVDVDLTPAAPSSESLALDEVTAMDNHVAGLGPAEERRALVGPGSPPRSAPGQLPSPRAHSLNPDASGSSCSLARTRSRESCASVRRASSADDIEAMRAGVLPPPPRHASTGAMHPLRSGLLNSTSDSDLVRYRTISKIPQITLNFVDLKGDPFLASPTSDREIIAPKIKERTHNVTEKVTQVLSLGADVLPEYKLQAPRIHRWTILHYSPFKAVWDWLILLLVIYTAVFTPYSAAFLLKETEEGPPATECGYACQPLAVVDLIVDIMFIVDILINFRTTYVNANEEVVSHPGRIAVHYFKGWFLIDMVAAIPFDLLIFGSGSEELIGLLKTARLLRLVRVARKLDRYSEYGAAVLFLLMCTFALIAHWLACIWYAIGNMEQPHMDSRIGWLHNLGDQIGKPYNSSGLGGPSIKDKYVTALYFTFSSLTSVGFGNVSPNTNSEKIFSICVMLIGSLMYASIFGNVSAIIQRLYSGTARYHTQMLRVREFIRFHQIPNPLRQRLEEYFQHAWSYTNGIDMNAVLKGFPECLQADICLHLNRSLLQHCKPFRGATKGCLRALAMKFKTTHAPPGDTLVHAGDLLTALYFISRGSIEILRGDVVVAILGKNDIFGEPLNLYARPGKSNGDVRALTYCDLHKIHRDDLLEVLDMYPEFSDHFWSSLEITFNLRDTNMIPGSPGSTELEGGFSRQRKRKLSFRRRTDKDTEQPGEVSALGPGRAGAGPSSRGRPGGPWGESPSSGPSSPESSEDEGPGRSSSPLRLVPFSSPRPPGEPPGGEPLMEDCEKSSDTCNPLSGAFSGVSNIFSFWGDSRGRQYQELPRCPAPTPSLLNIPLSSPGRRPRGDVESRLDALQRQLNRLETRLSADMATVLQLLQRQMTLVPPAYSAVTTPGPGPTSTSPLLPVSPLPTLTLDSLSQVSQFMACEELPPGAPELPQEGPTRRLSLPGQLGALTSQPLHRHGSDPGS
Consider `CCCCCOc1ccc(C)cc1CN(CCCl)CCCl.Cl`, for which the “hERG current change (%, negative = inhibition) at 10uM” value was 13.1%.
For `CCCCSCCCNC(=O)c1ccc(CS(=O)(=O)c2ccc(OC)cc2)o1`, the “hERG current change (%, negative = inhibition) at 10uM” value is given as -59.6%.
Consider `CCOc1ccc(CN(C)C(=O)c2ccc(=O)[nH]c2)cc1`, for which the “hERG current change (%, negative = inhibition) at 10uM” value is 16.6%.
Turning to `COc1ccc(C[C@@H]2CN3C(=NC[C@@H]3C)N2CCNC(=O)c2ccc(C)c(Br)c2)cc1`, the “hERG current change (%, negative = inhibition) at 10uM” value is recorded as -71.4%.
In the case of `CCCCN(CC)S(=O)(=O)c1ccc(C(=O)Nc2nnc(-c3cccs3)o2)cc1` it was -8.71%.
In the case of `CCOC(=O)[C@H]1[C@H]2COc3ccc(Cl)cc3[C@@H]2N2C(=O)c3cc(C)ccc3NC(=O)[C@@]12C` it was 5.63%.
In the case of `CN1CCN(Cc2nc3cc(NC(=O)COc4ccc([N+](=O)[O-])cc4)ccc3n2C)CC1` it was 9.29%.
For the molecule `CCC(C)NC(=O)CSc1nc2ccccc2c(=O)n1-c1c(C)n(C)n(-c2ccccc2)c1=O` (centres unmarked), the “hERG current change (%, negative = inhibition) at 10uM” value is given as 1.66%.
In the case of `Cc1ccc2c(ccc(=S)n2C)c1` it was 22.1%; in that of `COc1ccc(NC(=O)c2cc(-c3cc(C)cc(C)c3O)n[nH]2)cc1Cl`, -4.52%; in that of `COc1ccccc1NC(=O)CSc1nnc(C)n1CCc1ccccc1`, -14.3%.
In the case of `CCc1nc(SCc2ccc(Cl)cc2)n[nH]1` it was 12%.
As for `O=C(CCC(=O)N1CCOc2ccccc21)NCCc1ccccc1`, the “hERG current change (%, negative = inhibition) at 10uM” value is given as -6%.
In the case of `O=C(COC(=O)/C=C/c1ccc(Br)o1)NC1CCCCC1` it was 11%.
Consider `CC(C)CNC(=S)N1CCC(c2nc(-c3ccc(F)cc3)no2)CC1`, for which the “hERG current change (%, negative = inhibition) at 10uM” value was -59.1%.
In the case of `CCOc1ccc(OCC(=O)Nc2ccc(S(N)(=O)=O)cc2)cc1` it was -7.32%; in that of `CC(C)(C)c1ccc(OCC(=O)N(Cc2cccs2)C2CCS(=O)(=O)C2)cc1` (centres unmarked), -54.2%.
Take `Cc1cc(C)n(-c2nc(Nc3ccccc3)nc(-n3nc(C)cc3C)n2)n1`: the “hERG current change (%, negative = inhibition) at 10uM” value is given as 15.6%.
In the case of `Cc1cccc(C(=O)NCC(=O)NC2CCN(Cc3ccccc3)CC2)c1` it was -7.99%; in that of `CCOC(=O)c1cnc(SCC(=O)Nc2nc(C)c(C)s2)nc1N`, -61.9%.
With `CC1(O)CC(=O)N(c2ccccc2)O1` (centres unmarked), the “hERG current change (%, negative = inhibition) at 10uM” value was -1.7%.
Take `Cc1c(C(=O)N2CCN(c3ccc([N+](=O)[O-])cc3)CC2)sc2ncn(CC(=O)N3CCOCC3)c(=O)c12`: the “hERG current change (%, negative = inhibition) at 10uM” value is given as -62.2%.
In the case of `Cc1cc(C(C)(C)C)cc(C)c1Cn1c2[n+](c3ccc(C(F)(F)F)cc31)CCCCC2.[Cl-]` it was -55.4%; in that of `O=C(c1cccc(Br)c1)N1CCN(C(=O)N2CCOCC2)CC1`, 10.4%.
In the case of `Cc1ccc(NS(=O)(=O)c2cccc(C(=O)NCC(c3cccs3)N3CCOCC3)c2)cc1` (centres unmarked) it was -14.3%.
As for `O=C(Nc1ccc(O)cc1C(=O)O)c1ccc2c(c1)C(=O)N(Cc1ccco1)C2=O`, the “hERG current change (%, negative = inhibition) at 10uM” value is reported as -16.8%.
In the case of `CCn1cc(C(=O)N2CCN(c3ccccc3OC)CC2)c2cc(OC)c(OC)cc2c1=O` it was -1.96%; in that of `CCN(C(=O)COC(=O)C1CCN(S(=O)(=O)c2ccc(C)c(C)c2)CC1)C1CCS(=O)(=O)C1` (centres unmarked), -7.82%.
In the case of `CC(=O)Oc1cc2c(C(=O)NCCCN3CCOCC3)c(C)oc2c2ccccc12` it was -18.2%; in that of `O=C(Nc1cccc(Cl)c1)/C(=C\c1cccnc1)NC(=O)c1ccco1`, -67%.
In the case of `COc1cccc(Cn2cc(C)cc(NC(=O)NCc3ccccc3)c2=O)c1` it was 11.9%; in that of `CC(C)CN(C(=O)Cn1c(C(F)(F)F)nc2ccccc21)C1CCS(=O)(=O)C1` (centres unmarked), -9.53%; in that of `Cc1cccc(OCC(O)Cn2c(=N)n(CCN3CCOCC3)c3ccccc32)c1.Cl` (centres unmarked), -57.9%.
Take `Cc1ccsc1C(=O)C1CCCN(Cc2cnc(N3CCCC3)s2)C1` (centres unmarked): the “hERG current change (%, negative = inhibition) at 10uM” value stood at -15.3%.
In the case of `COc1ccc(-c2[nH]ncc2CN2CCC(N3CCSCC3)CC2)cc1F` it was -22.5%; in that of `COc1ccc(CNC(=O)CN(CCC(C)C)S(=O)(=O)c2ccc3c(c2)OCCO3)cc1`, -7.73%; in that of `CN1CCN(C(=O)N2c3ccccc3CCc3ccccc32)CC1`, 11.9%.
Regarding `N#CCCn1[nH]c(-c2ccccc2)cc1=O`, the “hERG current change (%, negative = inhibition) at 10uM” value was 5.16%.
In the case of `CCn1c(SCC(=O)Nc2cc(C)on2)nc2c(c1=O)SC(C)C2` (centres unmarked) it was -4.2%.
Take `COc1ccc(C(=O)Nc2ccc(N3CCN(C(C)=O)CC3)cc2)cc1[N+](=O)[O-]`: the “hERG current change (%, negative = inhibition) at 10uM” value was determined as 11.7%.
Consider `CCOC(=O)CCNC(C)C1COc2ccccc2O1.O=C(O)C(=O)O` (centres unmarked), for which the “hERG current change (%, negative = inhibition) at 10uM” value was 1.93%.
As for `CCOc1ccccc1N1CC(C(=O)NNC(=O)c2cc(OC)c(OC)c(OC)c2)CC1=O` (centres unmarked), the “hERG current change (%, negative = inhibition) at 10uM” value was found to be 9%.
In the case of `CCOc1ccccc1CN1CCN(Cc2ccc(C)o2)C(CCO)C1` (centres unmarked) it was -12.9%; in that of `CS(=O)(=O)N(CC(=O)N1CCOCC1)Cc1ccc(Cl)cc1`, 4.67%.
Turning to `COC(=O)C1=C(c2ccc3ccccc3c2)C[C@@H]2CC[C@H]1N2C(=O)N1CCCCC1`, the “hERG current change (%, negative = inhibition) at 10uM” value was 2.21%.
In the case of `CCOc1ccc(C(=O)OCC(=O)NCCCc2ccccc2)cc1` it was 0.425%.
On to `CCCCC(=O)Nc1c(O)c2ccccc2[nH]c1=O`, for which the “hERG current change (%, negative = inhibition) at 10uM” value is recorded as -0.31%.
Regarding `CCN1CCN(S(=O)(=O)c2ccc(Cl)c(C(=O)Nc3ccc(OC(F)F)cc3)c2)CC1`, the “hERG current change (%, negative = inhibition) at 10uM” value is listed as -70.4%.
In the case of `Cn1c(=O)c2c(nc(SCCN3CCOCC3)n2Cc2ccccc2Cl)n(C)c1=O` it was -36.8%; in that of `Cc1ccccc1-n1ncc2c1CC(C)(C)CC2NC(=O)CN1CCCC1=O` (centres unmarked), 9.7%; in that of `O=C(NCCN1CCOCC1)/C(=C\c1ccc(F)cc1)NC(=O)c1ccccc1`, -62.3%.
In the case of `C/C(=N\OCc1ccccc1C#N)c1cc2ccccc2o1` it was 0.146%.
In the case of `Cn1c(=O)oc2cc(S(=O)(=O)CCC(=O)N3CCN(c4ccccc4F)CC3)ccc21` it was 1.03%; in that of `CN(C)c1ccc(S(=O)(=O)N2CCCCC2)cc1NC(=O)CCNC(=O)c1ccc(Cl)cc1`, -27.4%; in that of `CC(C)CNc1nc(NC(C)(C)C)nc(Oc2ccc(=O)[nH]n2)n1`, 9.66%.
Regarding `CCOC(=O)CSc1nnc(CNC(=O)c2ccc(OC)cc2OC)n1C`, the “hERG current change (%, negative = inhibition) at 10uM” value is given as -18.4%.
In the case of `CCOC(=O)c1c(-c2ccccc2)csc1NC(=S)NC` it was -3.27%; in that of `O=c1c(Br)c(N2CCCCC2)cnn1-c1ccccc1`, -16.5%; in that of `Cc1oc2c(C)c3oc(=O)c(CCC(=O)NCCCN4CCOCC4)c(C)c3cc2c1C`, -6.99%.
As to `c1ccc(C2=Nn3c(nnc3-c3cc(-c4ccccc4)n[nH]3)SC2)cc1`, the “hERG current change (%, negative = inhibition) at 10uM” value is listed as 6.46%.
In the case of `CC1CCN(C(=O)CSCC(=O)Nc2nc(-c3cccs3)cs2)CC1` it was -20.6%.
As for `CCC1CCCCN1CCn1c(=S)[nH]c2cc(OC)c(OC)cc2c1=O` (centres unmarked), the “hERG current change (%, negative = inhibition) at 10uM” value is given as -25.4%.
As to `O=C(CN1C(=O)C2CC=CCC2C1=O)NCC(=O)Nc1ccc(F)c(F)c1F` (centres unmarked), the “hERG current change (%, negative = inhibition) at 10uM” value is 7.55%.
In the case of `CS(=O)(=O)c1ccc(C(=O)CN2C(=O)NC3(CCCc4ccccc43)C2=O)cc1` (centres unmarked) it was -51.5%; in that of `COc1cccc(C2C(C#N)=C(N)Oc3cc(C)n(Cc4ccccn4)c(=O)c32)c1OC` (centres unmarked), 3.7%.
In the case of `O=C1NCCc2c1[nH]c1ccccc21` it was -77%.
In the case of `COc1ccc(C(C)=O)cc1CN1C(=O)C(C)N(c2ccc(C)cc2)C1=O` (centres unmarked) it was -25.4%; in that of `O=C(c1cc2c(=O)n3ccccc3nc2s1)N1CCN(Cc2ccccc2)CC1`, -27.7%.
Take `COCCN(CC1CCCN(C2Cc3ccccc3C2)C1)C(=O)CCSC` (centres unmarked): the “hERG current change (%, negative = inhibition) at 10uM” value turned out to be -45.8%.
Regarding `CCSc1nnc2c(Cl)cc(Cl)cn12`, the “hERG current change (%, negative = inhibition) at 10uM” value is 5.28%.
Take `CC1=C(C(=O)Nc2cc(C(=O)NCCC(C)C)ccc2C)SCCO1`: the “hERG current change (%, negative = inhibition) at 10uM” value is recorded as -52.4%.
In the case of `O=C(C(Cl)Cl)N1CCN(Cc2ccccc2)CC1` it was -4.72%; in that of `CCCCn1c(O)c(C(CC)=NCc2ccco2)c(=O)[nH]c1=O`, -35.4%; in that of `O=C1OC(C(=O)Nc2nccs2)Cc2ccccc21` (centres unmarked), 12.7%.
With `COc1cc(/C=N/n2c(C)nc3ccccc3c2=O)ccc1O`, the “hERG current change (%, negative = inhibition) at 10uM” value is given as 4.55%.
In the case of `Cc1ccc(S(=O)(=O)N(C)CC(=O)N2CCCc3ccccc32)cc1` it was -16.1%.
Take `COc1cc2c(cc1OC)CN(CC(=O)Nc1ccc(C)cc1)CC2`: the “hERG current change (%, negative = inhibition) at 10uM” value is -16.4%.
`Cc1cccc(N2CCN(S(=O)(=O)c3cccs3)CC2)c1C`: the “hERG current change (%, negative = inhibition) at 10uM” value is -15.8%.
Take `COC(=O)/C(=C/c1ccc(F)cc1)NC(C)=O`: the “hERG current change (%, negative = inhibition) at 10uM” value is -0.211%.
For `Cc1ccc(-n2ncc3c2CC(C)(C)CC3NC(=O)CCc2cccnc2)cc1` (centres unmarked), the “hERG current change (%, negative = inhibition) at 10uM” value is listed as -63.9%.
In the case of `CN(c1ccc(C(=O)Nc2cccnc2)cc1)S(=O)(=O)c1ccccc1` it was -14.9%.
In the case of `Cc1ccc(C(C(=O)NCc2ccc(F)cc2)N(C(=O)c2csnn2)C2CC2)o1` (centres unmarked) it was -56.7%.
In the case of `CSCCC(NS(=O)(=O)c1ccccc1)C(=O)OC(C)C(=O)Nc1ccc(Cl)cn1` (centres unmarked) it was -58.8%; in that of `CC1CCCCN1S(=O)(=O)c1ccc(NC(=O)c2cccc(-n3cnnn3)c2)cc1` (centres unmarked), -18.4%.
With `CC(Cc1ccccc1Sc1ccccc1)N(C)C.O=C(O)/C=C\C(=O)O` (centres unmarked), the “hERG current change (%, negative = inhibition) at 10uM” value was -69.5%.
In the case of `COc1ccc(N(CC(=O)NC2CCCCC2)C(=O)CCCC(=O)Nc2ccccn2)cc1` it was -65.9%.
In the case of `CC(C)(C)c1ccc(C(=O)N2CCC(C(=O)N3CCCCC3)CC2)cc1` it was -3.01%.
In the case of `Cc1ccc(C2=CC(=O)C[C@H](c3ccc(F)cc3)C2)cc1` it was 19.4%.
As to `O=C(COc1ccccc1C(=O)NCC1CCCO1)Nc1ccc(Cl)cc1Cl` (centres unmarked), the “hERG current change (%, negative = inhibition) at 10uM” value is -14%.
As to `O=c1[nH]c(/C=C/c2cccc3ccccc23)nc2ccccc12`, the “hERG current change (%, negative = inhibition) at 10uM” value worked out at 36.4%.
`COc1ccc(OC)c(NC(=O)C2C(C(=O)O)C3(Cl)C(Cl)=C(Cl)C2(Cl)C3(Cl)Cl)c1` (centres unmarked): the “hERG current change (%, negative = inhibition) at 10uM” value is reported as 7.73%.
In the case of `Cc1cc2cc(C#N)c(SCC(=O)Nc3nonc3C)nc2cc1C`, the “hERG current change (%, negative = inhibition) at 10uM” value was -0.0959%.
